From PubChem
In the library only some 2.7% were active in any assay of this set; here they are far more common.
IDH1 R132H inh: inhibitors of human mutant IDH1 R132H; 390,000 compounds, 0.093% hits; Potency, µM (doses to about 76.6 µM), for inactives: at the top dose activity change, negative = inhibition, most hits filed as inhibitors; AID 602179; O75874; IDH1-R132H enzyme, NADPH consumption, diaphorase/resazurin fluorescence; further: on the % scale 0 is the no-effect control and ±100 the full control effect; nearly all actives have a fitted effect of over 65% in size
Target sequence (O75874 whole entry R132H, stated change not applied): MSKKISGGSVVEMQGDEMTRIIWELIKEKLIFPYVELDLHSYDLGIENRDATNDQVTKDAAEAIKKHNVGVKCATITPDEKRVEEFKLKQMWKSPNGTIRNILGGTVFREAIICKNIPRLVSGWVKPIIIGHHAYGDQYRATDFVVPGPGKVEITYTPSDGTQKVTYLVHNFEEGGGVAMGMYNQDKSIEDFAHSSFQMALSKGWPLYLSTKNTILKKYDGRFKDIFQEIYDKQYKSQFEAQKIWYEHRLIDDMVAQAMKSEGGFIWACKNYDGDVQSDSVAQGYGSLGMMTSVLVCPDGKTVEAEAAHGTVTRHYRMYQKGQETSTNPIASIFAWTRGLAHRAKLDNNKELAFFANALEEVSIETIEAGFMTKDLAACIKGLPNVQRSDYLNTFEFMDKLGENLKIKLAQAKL
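IDH1-R132H (0.5 ug/mL dispensed) in pH 7.5 Tris buffer was preincubated 30 min with compound, then given a substrate mix of 0.016 mM NADPH and 2 mM alpha-KG for 80 min at room temperature; remaining NADPH was read by diaphorase/resazurin fluorescence.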
GLP1R cytotox: cytotoxicity in counter-screen for GLP-1R inverse agonists | 410,000 compounds, 0.13% hits | HEK293 cAMP-luciferase reporter cells, luminescence, 24 h | Potency, µM (highest dose often 38.3 µM), for inactives: at the highest dose activity change, negative = inhibition, hits mostly inhibitors | AID 624418;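 further: loss of luciferase light is scored as toxicity; on the % scale 0 is the no-effect control and ±100 the full control effect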
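MLSMR compounds, 24 hr on cells at 37 deg C/5% CO2; luminescence after luciferase reagent (12 min RT). Inhibition counted as the undesired cytotoxic outcome.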
GLP-1R agonist: agonists of human GLP-1 receptor; P43220; Potency, µM (series often up to 45.6 µM), without a hit: at the highest dose activation, most hits filed as activators; HEK293 GLP-1R CRE-luciferase, luminescence, 4-6 h; cells express a hypersensitive GLP-1R form; 380,000 compounds, 0.007% hits; further: % of control where 0% means no effect
TrxR1 inh: blocks rat thioredoxin reductase 1. Potency, µM (titrated, usually from 114 µM), for inactives: at the highest dose activity change, negative = inhibition, usual class: inhibitors. O89049. AID 588453. recombinant rTrxR1, NADPH fluorescence consumption, selenite substrate. 390,000 compounds, 1% hits; further: on the % scale 0 is the no-effect control and ±100 the full control effect; nearly all actives have a fitted effect of over 65% in size
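Rat TrxR1 (90 nM in the dispensed reagent) was pre-reduced with 400 uM NADPH for 5 min at room temperature, then incubated with compound for 15 min. After 400 uM selenite was added, NADPH fluorescence (Ex 340/Em 450 nm) was followed for 8 min.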
TrxR1 substrate: substrates of rat thioredoxin reductase 1; purified TrxR1 substrate turnover, NADPH consumption readout; 390,000 compounds, 0.01% hits; AID 588456; O89049; Potency, µM (top dose mostly 114 µM), without a hit: at the highest dose activity change, negative = substrate turnover; further: on the % scale 0 is the no-effect control and ±100 the full control effect; nearly all actives have a fitted effect of over 50% in size
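Rat TrxR1, dispensed at 90 nM, was prereduced with 400 uM NADPH (final) for 5 min at ~22 deg C, then incubated with compound 15 min before 400 uM selenite. A first-read NADPH fluorescence drop versus no-compound background flagged substrates.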
GLP-1R inv ag: inverse agonists of human GLP-1 receptor; HEK293 GLP-1R CRE-luciferase, luminescence, 24 h; GLP-1R form is constitutively active; 410,000 compounds, 1.6% hits; P43220; Potency, µM (top dose mostly 38.3 µM), inactives show at the highest dose activity change, negative = inhibition, usual class: inhibitors; further: on the % scale 0 is the no-effect control and ±100 the full control effect; nearly all actives have a fitted effect of over 55% in size
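Seeding at 200 cells/uL, 12 h culture, 24 hr compound treatment, then luciferase reagent and a luminescence read; cells are HEK293 stably expressing a constitutively active GLP-1R plus cAMP-responsive luciferase.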
An asterisk follows results filed as active; i = inactive; ? = inconclusive; . = no result given; [ ] = another dose, or the depositor's remark. The call rests on the fitted dose curve; in most records, active means well fitted curve in the direction sought with a large enough effect; inconclusive means small, poorly fitted or top-dose-only effect, or another doubt; inactive means no such curve, though single readings can be large; an effect the other way counts as inactive or inconclusive. Potency means the concentration at half of the fitted maximal effect.

SMILES | IDH1 R132H inh | GLP1R cytotox | GLP-1R agonist | TrxR1 inh | TrxR1 substrate | GLP-1R inv ag
CCc1ccccc1NC(=O)CSc1nc2n[nH]c(C)c2c(=N)n1-c1cccc(C)c1 | -3.7% | -0.3% | . | 13.1%[57.1 µM] | 3.1%[57.1 µM] | 41.9%
CC(=O)Nc1ccc(OCC(=O)N2CCC(Cc3ccccc3)CC2)cc1 | -4.8% | -1.3% | 6.7% | 17.8%[57.1 µM] | 4.0%[57.1 µM] | 12.6µM*
CN1CCN(C(c2ccc(Br)cc2)c2cc(Cl)c3cccnc3c2O)CC1 (stereo unspecified) | 2.8% | 56.6% | ? | 8.91µM* | 3.5% | ?
CCOC(=O)C1(CCc2ccccc2)CCN(Cc2nccn2CC)CC1 | 2.5% | 8.91µM* | 6.9% | 7.2%[57.1 µM] | -24.0%[57.1 µM] | ?
CCc1oc(C(=O)O)cc1COC | 12.5% | -2.9% | -2.8% | 1.5%[57.1 µM] | -1.5%[57.1 µM] | 0.2%
CCCN(CCC)S(=O)(=O)c1ccc(Cl)c([N+](=O)[O-])c1 | 1.1% | 12.6µM* | -8.1% | ? | 1.0% | ?
COC(=O)c1ccc([C@H]2Nc3ccc(S(=O)(=O)Nc4cccc(C)c4)cc3[C@H]3C=CC[C@H]32)cc1 | -5.0% | 3.3% | . | ? | 4.2% | -15.7%
COc1ccc(/C=C/c2ccc3ccccc3[n+]2C)c(OC)c1OC | . | . | . | -30.2% | -17.1% | .
COc1ccc(NC(=O)C(Cc2ccccc2)NS(=O)(=O)c2ccc3c(c2)oc(=O)n3C)c(OC)c1 (stereo unspecified) | -14.3% | 7.1% | . | 6.7% | 2.6% | -5.6%
CCc1ccc(/C=C2/Sc3ccccc3N(CC(=O)NCCCN3CCOCC3)C2=O)cc1 | 2.3% | -9.8% | -3.5% | 3.8% | -4.5% | 8.91µM*
CCCCOCCCNC(=O)C[C@@H]1C[C@@]2(C(=O)OC)CC(C)(C)CC=C2N(Cc2ccccc2)C1=O | . | -11.6% | . | . | . | ?
Cc1ccc(S(=O)(=O)N2CCCCC2)cc1C(=O)OC(C)C(=O)NCC1CCCCC1 (stereo unspecified) | 3.4% | -4.0% | 6.1% | 0.2% | -6.0% | 7.08µM*
O=S1(=O)c2ccc(Br)cc2OC(COCc2ccccc2)CN1Cc1ccccc1 (stereo unspecified) | 0.1% | -6.2% | 10.6% | 45.2% | 9.2% | 10µM*
CN(C(=O)c1ccc(-c2ccccc2)cc1)C1CCCCC1 | 4.6% | 0.8% | 19.4% | 23.0%[57.1 µM] | 7.0%[57.1 µM] | 10µM*
O=C(NC1CCCCC1)C(c1ccccc1)N(Cc1ccco1)C(=O)c1csnn1 (stereo unspecified) | -4.3% | -9.5% | 8.0% | 1.2%[57.1 µM] | 1.1%[57.1 µM] | -22.5%
Cc1cccc(NC(=O)CSc2nc3c([nH]c4ccccc43)c(=O)n2-c2ccc(F)cc2)c1C | 0.0% | -1.1% | . | 23.7%[57.1 µM] | 4.7%[57.1 µM] | 1.8%
CC(C)=C1C(=O)NN(c2ccc(C)c(Cl)c2)C1=O | -2.6% | 12.1% | -33.9% | ? | -4.4% | ?
O=C(Nc1ccc(OC(F)F)cc1)Nc1cccc(C(F)(F)F)c1 | 4.0% | ? | -4.7% | 4.7% | -11.3% | 4.47µM*
Cc1cc(C(=O)NNc2ccc(F)cc2)no1 | -0.7% | ? | 0.9% | 2.5%[57.1 µM] | 10.4%[57.1 µM] | 5.01µM*
CC1CCN(c2ccccc2NC(=S)NC(=O)c2ccco2)CC1 | 10.8% | ? | 2.6% | ? | -17.3% | 10µM*
O=C(CC1SC(=Nc2ccccc2)N(CCc2c[nH]c3ccccc23)C1=O)Nc1ccccc1F (stereo unspecified) | 3.0% | ? | 5.6% | 27.2%[57.1 µM] | 10.8%[57.1 µM] | 6.31µM*
COc1cccc(NC(=S)NC2CC(C)CC(C)(C)C2)c1 (stereo unspecified) | 17.0% | ? | -0.5% | . | . | 8.91µM*
O=c1cc(CSc2ncn[nH]2)[nH]c2c(Cl)cccc12 | -1.3% | -5.5% | . | 10.3%[57.1 µM] | -0.2%[57.1 µM] | 14.9%
Brc1ccc2c(ccc[n+]2CCc2ccccc2)c1 | . | . | . | 22.4% | 3.3% | .
CC(=O)Oc1ccc2ccccc2c1C(NC(=O)Cc1ccccc1)c1ccccc1Cl (stereo unspecified) | 5.9% | ? | -14.4% | 12.4% | -4.4% | 5.62µM*
SMILES | IDH1 R132H inh | GLP1R cytotox | GLP-1R agonist | TrxR1 inh | TrxR1 substrate | GLP-1R inv ag
COc1ccc([N+](=O)[O-])cc1NC(=S)NC(NC(=O)Cc1ccc(OC)c(OC)c1)C(Cl)(Cl)Cl (stereo unspecified) | 1.6% | ? | -5.0% | 36.1% | 9.2% | 4.47µM*
C/C=C\C=C\C(=O)N1CC2(CC(c3cccc(NC(=O)CC(c4ccccc4)c4ccccc4)c3)=NO2)C[C@H]1C(N)=O (stereo partly specified) | -6.2% | -28.0% | 0.5% | ? | 3.2%[57.1 µM] | ?
COc1cc(CNc2ccc3c(c2)CCC3)cc(OC)c1O | 4.9% | 2.9% | 2.7% | 0.398µM* | 6.6% | 1.6%
O=S1(=O)c2ccccc2OC(COCc2ccccc2)CN1Cc1ccccc1 (stereo unspecified) | 6.7% | 5.5% | -2.0% | 35.9% | -0.6% | ?
NCCCCC(NC(=O)C1CCCN1C(=O)C1CSSCC(N)C(=O)NC(Cc2ccccc2)C(=O)NC(Cc2ccccc2)C(=O)NC(CCC(N)=O)C(=O)NC(CC(N)=O)C(=O)N1)C(=O)NCC(N)=O (stereo unspecified) | . | . | -0.2% | . | . | .
O=C(Cc1cccc(C(F)(F)F)c1)Nc1ccc(S(=O)(=O)N2CCCC2)cc1 | -7.1% | -22.7% | -2.1% | 9.6% | -2.1% | ?
Cc1c(CC(=O)NCC(=O)N[C@H](Cc2ccccc2)C(=O)O)c(=O)oc2cc(O)ccc12 | 4.6% | 194.9% | -4.0% | 79.4µM* | i | 8.3%
CCOc1ccc2c(c1)c(=O)c(C(=O)c1ccc3c(c1)OCO3)cn2Cc1ccc(F)cc1 | -1.5% | -10.1% | . | 15.9% | 6.2% | 13.4%
CCc1ccccc1NC(=O)[C@@H](c1ccccc1)N1Cc2ccccc2C1=O | -5.6% | -5.2% | 0.4% | 4.5% | 0.2% | ?
CC(C)=C1C2CCC1C1C(=O)N(NC(=O)COc3ccc(C(C)(C)C)cc3)C(=O)C21 (stereo unspecified) | 3.4% | 4.7% | -4.6% | -7.6% | -13.2% | 7.08µM*
CCOc1ccc(CCNC(=O)Cn2nc(CC)n3c(cc4sccc43)c2=O)cc1 | 0.0% | 6.0% | . | -1.3% | -1.9% | 5.4%
O=C(NCc1nc(-c2ccc(C(F)(F)F)cc2)no1)c1cccs1 | 2.3% | -20.2% | -0.8% | 9.9% | -3.7% | 10µM*
O=C(CC1Sc2ncnn2C1=O)Nc1ccc(Cl)cc1 (stereo unspecified) | 2.9% | 14.9% | -0.1% | ? | 8.2%[57.1 µM] | 0.1%
O=C(NCc1ccncc1)c1ccc(Cl)c(S(=O)(=O)N2CCCCC2)c1 | 7.1% | -0.3% | 0.0% | 21.6%[57.1 µM] | -14.6%[57.1 µM] | -16.0%
Cc1cc(C(=O)COC(=O)Cc2n[nH]c(=O)c3ccccc23)c(C)n1-c1cccc(C(F)(F)F)c1 | -0.5% | -19.7% | -0.8% | -8.2% | -10.4% | 7.08µM*
CC(C)CCNC(=O)Nc1ccc2c(c1)N(Cc1ccccc1)C(=O)c1ccccc1S2 | . | 6.5% | . | 28.2% | 81.9% | ?
O=c1c2ccccc2nc(SCc2ccccc2)n1Cc1ccco1 | 4.9% | 18.2% | 9.1% | ? | -9.8% | 11.2µM*
O=C(Nc1cc2c(cc1C(=O)c1ccccc1Br)OCCO2)c1cccc(Cl)c1 | -8.8% | 2.9% | 0.5% | 26.2% | 12.2%[11.4 µM] | 4.5%
